Screening data deposited in PubChem by National Center for Advancing Translational Sciences (NCATS).
This is a sample that favours compounds with a hit; in the whole collection about 3.2% have one here.
USP2a block – blocks human ubiquitin-specific protease USP2a; Potency, µM (doses to about 38.3 µM), usual class: inhibitors; actives 0.01% (n = 330,000); USP2 core, Ub-CHOP2 coupled fluorogenic reporter, 485/531; AID 463254
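USP2 core (10nM final) preincubated 30min RT with compound in 20mM Tris-HCl pH 8.0, 2mM CaCl2, 2mM beta-mercaptoethanol, 0.05% CHAPS; 25nM Ub-CHOP2 plus 25nM reporter substrate added, fluorescence (Ex485/Em531) read after 60min.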
PLK1 PBD inh – blocks phosphopeptide binding to human PLK1 polo-box domain; actives 2.8% (n = 360,000); Potency, µM, hits mostly inhibitors; P53350; Plk1 PBD binding of FITC phosphopeptide, fluorescence polarization; note: series mostly up to about 57 µM; nearly all actives have a fitted effect of over 65% in size
USP1 inh – USP1/UAF1 (human) deubiquitinase inhibition; recombinant USP1/UAF1, Ub-Rhodamine cleavage fluorescence; Potency, µM (top dose mostly 57.1 µM), hits mostly inhibitors; actives 0.23% (n = 390,000); AID 743255; note: nearly all actives have a fitted effect of over 60% in size
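USP1/UAF1 complex at 1 nM was preincubated with compound for 15 min at room temperature, then Ub-Rho substrate (150nM final) was added. Fluorescence (480/540 nm) was read kinetically, 6 reads every 60 seconds.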
GALK inhibitor – blocks human galactokinase activity; Purified GALK, Kinase-Glo residual ATP luminescence; Potency, µM (titrated, usually from 57.5 µM), hits mostly inhibitors; actives 0.007% (n = 270,000)
Target sequence (P51570 whole entry, looked up): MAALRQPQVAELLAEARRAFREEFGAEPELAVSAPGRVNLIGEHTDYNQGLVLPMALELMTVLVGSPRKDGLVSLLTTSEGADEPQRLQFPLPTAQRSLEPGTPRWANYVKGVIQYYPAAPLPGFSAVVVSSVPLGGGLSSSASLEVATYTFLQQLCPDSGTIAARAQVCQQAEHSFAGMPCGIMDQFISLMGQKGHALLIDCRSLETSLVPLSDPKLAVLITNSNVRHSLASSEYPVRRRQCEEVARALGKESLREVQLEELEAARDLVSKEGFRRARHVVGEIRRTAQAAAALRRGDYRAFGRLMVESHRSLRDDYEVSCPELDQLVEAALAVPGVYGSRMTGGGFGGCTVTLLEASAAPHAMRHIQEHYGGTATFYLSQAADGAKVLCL
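Compounds were pin-transferred into ATP buffer (35 uM final), then GALK plus galactose (5 nM, 100 uM final) was added. After 1 h at room temperature, Kinase-Glo Plus was added and luminescence read after 10 min.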
FBPA coupling cs – inhibits coupling enzyme system, counter-screen for aldolase hits; coupling enzyme system counterscreen, AmpLite Red fluorescence; actives 0.67% (n = 290,000); activity change, negative = inhibition, % at 58.2 µM, hits read low; in the data active = activity change below about -30%
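Activity here indicates interference with the coupling reaction, not aldolase inhibition. Compounds at 57.5 uM final met coupling enzymes for 10 min at RT; substrate and AmpLite Red detection followed, with a 525/598 nm fluorescence read after 20 min.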
VDR inhibitor – blocks the human vitamin D receptor. actives 0.93% (n = 400,000). Potency, µM, actives largely listed as inhibitors. P11473. VDR-SRC2-3 peptide fluorescence polarization, 2 h. AID 504847
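FP read-out; VDR + SRC2-3 coactivator peptide; 23 nl compound by pintool; 2 h RT incubation; reagents held at 4 deg C, protected from light.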
TbPYK confirm – confirmation of Trypanosoma brucei pyruvate kinase inhibitors; shares compounds with PLK1 PBD inh; recombinant TbPYK, Kinase-Glo ATP luminescence; Potency, µM (series often up to 76.9 µM), actives largely listed as inhibitors; actives 67% (n = 890); AID 720569; note: nearly all actives have a fitted effect of over 70% in size
TbPYK ADP-Glo – orthogonal confirmation of Trypanosoma brucei pyruvate kinase inhibitors; shares compounds with PLK1 PBD inh; recombinant TbPYK, ADP-Glo luminescence, 60 min; Potency, µM (series often up to 76.9 µM), most hits filed as inhibitors; actives 62% (n = 890); AID 720584; note: nearly all actives have a fitted effect of over 75% in size
Of the large screens only hits and unclear results are named; the others gave an inactive call (follow-up assays come after a bar, where shown). Unless noted, calls come from the whole dose curve; as a rule, active = well fitted curve in the direction sought with a large enough effect; inconclusive = small, poorly fitted or top-dose-only effect, or another doubt; inactive = no such curve, though single readings can be large; an effect the other way counts as inactive or inconclusive.

Cn1c(=O)c2c(nc(Br)n2CCc2ccccc2)n(C)c1=O	none
O=C(c1ccccc1)c1cc2ccc(O)cc2oc1=O	none | TbPYK confirm inconclusive | TbPYK ADP-Glo inactive
COC(=O)c1sc(NC(=O)c2cc(-c3ccccc3)nc3ccccc23)c(C#N)c1C	PLK1 PBD inh 2.7µM, FBPA coupling cs -73, VDR inhibitor inconclusive | TbPYK confirm 7.1µM | TbPYK ADP-Glo 7.1µM
O=C1/C(=C\c2ccc(O)cc2)SC(=S)N1/N=C/c1ccc(O)cc1	none
Cc1cc(C)nc(Sc2nc(Cl)nc(N(c3ccccc3)c3ccccc3)n2)n1	PLK1 PBD inh 13µM, VDR inhibitor 22µM | TbPYK confirm inconclusive | TbPYK ADP-Glo 35µM
COc1ccc(CC(=O)NCc2n[nH]c(=S)n2C)cc1	none
O=C(CCN1C(=O)c2cccc3cccc(c23)C1=O)N1CCOCC1	none
O=C1N(c2ccccc2)C(c2ccccc2)N2CCCN12 (stereo unspecified)	none
COc1ccc(C(=O)c2cc3ccc(O)cc3oc2=O)cc1	none
Cc1cc2ccccc2c(=O)[nH]1	none
CCN1C(=O)/C(=C/C=C2\C=CN(CC)c3ccccc32)SC1=S	USP1 inh inconclusive, FBPA coupling cs -36 | TbPYK confirm 22µM | TbPYK ADP-Glo inconclusive
Cc1cccc(COC[C@H](Cc2ccccc2)N2CCN(C(=O)c3cccc(Cl)c3)CCC2=O)c1	VDR inhibitor inconclusive (no result: USP2a block, USP1 inh, GALK inhibitor)
O=C(c1ccc(NS(=O)(=O)c2cccc3cccnc23)cc1)N1CCCCC1	none
O=c1c2sc3ccccc3c2[nH]c(=S)n1CCN1CCOCC1	none | TbPYK confirm 3.98µM | TbPYK ADP-Glo 5.62µM
Cc1nc2ccccc2n1C1CCN(CC(=O)NCc2ccc(F)cc2)CC1	none
O=C(Cn1nc(Cl)nc1Cl)c1ccc(F)cc1	none
CCOC1=C2[C@@H](CN(S(=O)(=O)c3ccccc3C)[C@H]2c2ccc(Cl)cc2)[C@H]2C(=O)N(c3ccccc3)C(=O)[C@H]2C1	none (no result: USP2a block, USP1 inh, GALK inhibitor, FBPA coupling cs, VDR inhibitor)
O=C1S/C(=C\c2ccc(N3CCOCC3)o2)C(=O)N1Cc1c(F)cccc1Cl	USP1 inh 4µM, FBPA coupling cs -41, VDR inhibitor inconclusive | TbPYK confirm 18µM | TbPYK ADP-Glo 14µM
O=c1[nH]c2ccc(Cl)cc2c(-c2ccccc2)c1SC(=S)N1CCOCC1	PLK1 PBD inh 27µM, VDR inhibitor 89µM | TbPYK confirm 4.5µM | TbPYK ADP-Glo 5.6µM
Cc1cc(C)cc(OCC(=O)OCC(=O)Nc2cc(C)nn2-c2ccccc2)c1	none (no result: GALK inhibitor, FBPA coupling cs)
CNc1nc(-c2ccccc2)[n+](-c2ccc(C)cc2)s1	PLK1 PBD inh 1.5µM, VDR inhibitor inconclusive | TbPYK confirm 1µM | TbPYK ADP-Glo 1.78µM
NC[C@H]1O[C@H](O[C@H]2[C@H](O)[C@@H](O[C@H]3O[C@H](CO)[C@@H](O)[C@H](N)[C@H]3O)[C@H](N)C[C@@H]2N)[C@H](N)C[C@@H]1O	none
Cc1ccc(S(=O)c2ccc([N+](=O)[O-])c3nonc23)cc1 (stereo unspecified)	PLK1 PBD inh 1.5µM, USP1 inh 16µM (no result: USP2a block, GALK inhibitor, FBPA coupling cs, VDR inhibitor) | TbPYK confirm inactive | TbPYK ADP-Glo 11µM
CSc1cnn(Cc2ccccc2)c(=O)c1SCc1ccccc1	PLK1 PBD inh inconclusive, VDR inhibitor inconclusive | TbPYK confirm 14µM | TbPYK ADP-Glo 22µM
CC1(C)OC(=O)C(=Cc2ccc(-c3ccc(S(N)(=O)=O)cc3)o2)C(=O)O1	PLK1 PBD inh 1.3µM, VDR inhibitor 79µM | TbPYK confirm 13µM | TbPYK ADP-Glo 16µM
O=C1S/C(=C\c2ccc(N3CCOCC3)o2)C(=O)N1c1ccccc1	USP1 inh 28µM, FBPA coupling cs -43, VDR inhibitor inconclusive | TbPYK confirm inconclusive | TbPYK ADP-Glo inconclusive
CCCn1c(SCC(=O)c2cc(OC)ccc2OC)nnc1C(C)C	PLK1 PBD inh inconclusive | TbPYK confirm 16µM | TbPYK ADP-Glo 16µM
O=c1[nH]c2ccc(Cl)cc2c(-c2ccccc2)c1SC(=S)N1CCCCC1	PLK1 PBD inh 12µM, VDR inhibitor inconclusive | TbPYK confirm 5.6µM | TbPYK ADP-Glo 7.9µM
CCOC(=O)C1CCN(C(=O)/C=C/c2cccs2)CC1	none
COc1ccc(OC)c(NC(=O)CSc2ccc(-c3ccco3)nn2)c1	PLK1 PBD inh inconclusive, VDR inhibitor inconclusive (no result: FBPA coupling cs) | TbPYK confirm 20µM | TbPYK ADP-Glo 25µM
CC[C@H]1CN2CCc3cc(OC)c(OC)cc3[C@H]2C[C@@H]1C[C@@H]1NCCc2cc(OC)c(OC)cc21	none (no result: USP2a block, PLK1 PBD inh, USP1 inh, GALK inhibitor)
Cc1ccccc1-c1cnc(C(O)c2ccc(Cl)cc2)[nH]1 (stereo unspecified)	none (no result: USP2a block, USP1 inh, GALK inhibitor, FBPA coupling cs, VDR inhibitor)
Cc1ccc(-c2nc(N)s[n+]2-c2ccccc2)cc1	PLK1 PBD inh 3.8µM | TbPYK confirm 2.2µM | TbPYK ADP-Glo 6.3µM
O=C(NCc1ccco1)c1cc2ccc(O)cc2oc1=O	none | TbPYK confirm 20µM | TbPYK ADP-Glo inactive
Cc1ccc2c(c1)C(=O)C(=O)N2Cc1ccc(F)cc1	PLK1 PBD inh inconclusive, VDR inhibitor inconclusive (no result: GALK inhibitor, FBPA coupling cs)
CN(c1ccc(Cl)cc1)c1cc(=O)n(C)c2ccccc12	none
CCOC(=O)C(=Cc1cc(=O)c(OC)co1)C(=O)OCC	PLK1 PBD inh 24µM, VDR inhibitor 40µM (no result: GALK inhibitor) | TbPYK confirm 28µM | TbPYK ADP-Glo inconclusive
COc1ccc(C)cc1NC(=O)c1ccc2c(SCC(=O)O)c3c(nc2c1)CCCC3	none
CC1C=CCC2C(=O)N(c3cccc(C(=O)NCc4ccccc4)c3)C(=O)C12 (stereo unspecified)	none | TbPYK confirm inconclusive | TbPYK ADP-Glo inconclusive
Oc1[nH]c2ccc(Br)cc2c1N=NC(=S)N1CCOCC1	none | TbPYK confirm 0.32µM | TbPYK ADP-Glo 0.45µM
Cc1cccn2c(=O)nc(SCC(=O)N3CCOCC3)nc12	none (no result: GALK inhibitor, FBPA coupling cs)
COc1ccccc1-c1cn(-c2ccccc2)c(=S)[nH]1	none
N#Cc1c(NC(NC(=O)c2ccco2)C(=O)c2ccccc2)sc2c1CCCC2 (stereo unspecified)	USP1 inh inconclusive | TbPYK confirm inconclusive | TbPYK ADP-Glo 3.5µM
O=C1S/C(=C/c2ccc(N3CCOCC3)o2)C(=O)N1Cc1c(F)cccc1Cl	USP1 inh inconclusive, VDR inhibitor 79µM | TbPYK confirm inconclusive | TbPYK ADP-Glo 40µM
COc1ccc2[nH]c3c(=O)n(CCCCC(=O)NCCN4CCCC4)c(=S)[nH]c3c2c1	none
COc1ccccc1NC(=O)CSc1ccc(-c2ccco2)nn1	none (no result: FBPA coupling cs)
CCC1Oc2ccc(C)cc2N(CC(=O)N(Cc2ccc(C)o2)C2CCCC2)C1=O (stereo unspecified)	PLK1 PBD inh inconclusive, VDR inhibitor inconclusive | TbPYK confirm 16µM | TbPYK ADP-Glo 16µM
